Our source for the Potency and max activation values is PubChem BioAssay (Tox21).

A short description of experiment [1]: qHTS assay to identify aromatase inhibitors - cell viability counter screen (AID 743084).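 Note: cells stimulated with testosterone during compound exposure; nearly all actives have a fitted effect of over 55% in size.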 Note: potency is the fitted concentration of half-maximal effect. A general note: Quantitative high-throughput screening tests each substance at several concentrations.
Experiment [2] concerns the target Aryl hydrocarbon receptor (Homo sapiens) (UniProt P35869). As to the kind of experiment: qHTS assay to identify small molecule that activate the aryl hydrocarbon receptor (AhR) signaling pathway (AID 743085).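 For activation: HG2L7.5c1 human HepG2 liver cells with stably integrated DRE-driven firefly reporter; series mostly up to about 70 µM.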 Note: nearly all actives have a fitted effect of over 15% in size. Note: potency is the fitted concentration of half-maximal effect. In a few lines: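 HepG2 cells stably carrying a 20-DRE firefly luciferase reporter (HG2L7.5c1) treated with compound for 24 hr at 37C. Luciferase read by ONE-Glo luminescence, with CellTiter-Fluor viability read first.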

Experiment [3] is described as follows: qHTS assay to identify small molecule that activate the aryl hydrocarbon receptor (AhR) signaling pathway - cell viability counter screen (AID 743086). Note: nearly all actives have a fitted effect of over 45% in size. Note: potency is the fitted concentration of half-maximal effect. The gist of the method: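 HepG2-AhR-luc (HG2L7.5c1) cells, 4000/well, treated 24 h at 37 C with compound; viability measured as CellTiter-Fluor fluorescence after 30 min in the same wells as the luciferase read.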

For experiment [4], the target named is Peroxisome proliferator-activated receptor gamma (Homo sapiens) (UniProt P37231). As to the kind of experiment: qHTS assay to identify small molecule agonists of the peroxisome proliferator-activated receptor gamma (PPARg) signaling pathway (AID 743094; active = well fitted activation curve with a large enough effect in the signal ratio in the repeat runs, not every such curve was filed as active; the % refers to the signal ratio; note: potency is the fitted concentration of half-maximal effect). The gist of the method:
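Fluorescence-based beta-lactamase readout in HEK293H PPARg UAS-bla cells after 17 h compound exposure (37C) and 1 h B/G FRET substrate incubation at room temperature.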

Experiment [5] is described as follows: qHTS assay to identify small molecule phospholipidosis (PLD) inducers (AID 1259344; active = well fitted curve in the direction sought with a large enough effect; an effect the other way counts as inactive or inconclusive). The gist of the method:
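Image-based: LipidTOX Red pit count/intensity per well and per cell; HepG2, 24 h compound at 37 C, PFA fixation, Hoechst counterstain.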

Experiment [6] concerns the target Nuclear receptor subfamily 1 group I member 2 (Rattus norvegicus) (UniProt Q9R1A7). In words: Rat pregnane X receptor (rPXR) activation by small molecules, qHTS assay (AID 1346983). Note: nearly all actives have a fitted effect of over 20% in size. Note: potency is the fitted concentration of half-maximal effect. To be noted: rPXR luciferase reporter cells, One-Glo luminescence, 24 h; max activation: active compounds read high. In a few lines:
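Cell-based rPXR activation assay: rPXR cells, 2,000 per well, rested 5hr at 37 C, then exposed to compounds in DMSO for 24 hr at 37 C. Luciferase activity read by One-Glo luminescence after 30 min at room temperature.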

Experiment [7] addresses Nuclear receptor subfamily 1 group I member 2 (Homo sapiens) (UniProt O75469). In words: CYP3A4 induction through human pregnane X receptor (PXR) by small molecules, qHTS assay (AID 1346984). Note: nearly all actives have a fitted effect of over 40% in size. Note: potency is the fitted concentration of half-maximal effect. In a few lines:
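After 24 h at 37C with compound, DPX-2 cells (HepG2, co-transfected PXR response element and CYP3A4 promoter-luciferase) got 3uM final P450-Glo Luciferin-IPA for 3 h; One-Glo luminescence followed.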

For experiment [8] the target is unchanged. As to the kind of experiment: Human pregnane X receptor (PXR) activation by small molecules, qHTS assay (AID 1346985). Note: nearly all actives have a fitted effect of over 40% in size. Note: potency is the fitted concentration of half-maximal effect. The gist of the method:
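DPX-2 cells (HepG2 co-transfected with a PXR response element and a CYP3A4-promoter luciferase construct) were seeded at 2,000 per well, rested 5 hr at 37C, then exposed to DMSO-dissolved compounds for 24 hr. Activation was read as luciferase luminescence.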

Inconclusive results are not listed. Values without a mark were called inactive. Calls of active or inactive are those of the source. Unless noted, calls come from the whole dose curve; as a rule, active = well fitted curve in the direction sought with a large enough effect in the repeat runs; inconclusive = weak or mixed curves; inactive = no such curve, though single readings can be large; an effect the other way counts as inactive or inconclusive.
% is set by controls: 0 for no effect and ±100 for the full control effect.

Sequence of Peroxisome proliferator-activated receptor gamma (Homo sapiens) (P37231 whole entry, looked up): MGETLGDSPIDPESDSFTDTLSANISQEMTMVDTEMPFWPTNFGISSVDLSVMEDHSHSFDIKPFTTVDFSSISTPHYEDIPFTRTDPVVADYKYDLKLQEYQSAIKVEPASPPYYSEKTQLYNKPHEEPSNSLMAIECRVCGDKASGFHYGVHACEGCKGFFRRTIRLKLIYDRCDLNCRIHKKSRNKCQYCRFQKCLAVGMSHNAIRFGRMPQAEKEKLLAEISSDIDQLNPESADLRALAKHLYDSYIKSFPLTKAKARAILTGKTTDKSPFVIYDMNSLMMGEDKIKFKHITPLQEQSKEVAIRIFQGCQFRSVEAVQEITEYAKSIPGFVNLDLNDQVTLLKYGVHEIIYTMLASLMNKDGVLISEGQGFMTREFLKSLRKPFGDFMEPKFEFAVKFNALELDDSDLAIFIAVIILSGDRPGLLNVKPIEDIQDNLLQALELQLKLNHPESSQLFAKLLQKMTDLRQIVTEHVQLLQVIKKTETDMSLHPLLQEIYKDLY
Sequence of Aryl hydrocarbon receptor (Homo sapiens) (P35869 whole entry, looked up): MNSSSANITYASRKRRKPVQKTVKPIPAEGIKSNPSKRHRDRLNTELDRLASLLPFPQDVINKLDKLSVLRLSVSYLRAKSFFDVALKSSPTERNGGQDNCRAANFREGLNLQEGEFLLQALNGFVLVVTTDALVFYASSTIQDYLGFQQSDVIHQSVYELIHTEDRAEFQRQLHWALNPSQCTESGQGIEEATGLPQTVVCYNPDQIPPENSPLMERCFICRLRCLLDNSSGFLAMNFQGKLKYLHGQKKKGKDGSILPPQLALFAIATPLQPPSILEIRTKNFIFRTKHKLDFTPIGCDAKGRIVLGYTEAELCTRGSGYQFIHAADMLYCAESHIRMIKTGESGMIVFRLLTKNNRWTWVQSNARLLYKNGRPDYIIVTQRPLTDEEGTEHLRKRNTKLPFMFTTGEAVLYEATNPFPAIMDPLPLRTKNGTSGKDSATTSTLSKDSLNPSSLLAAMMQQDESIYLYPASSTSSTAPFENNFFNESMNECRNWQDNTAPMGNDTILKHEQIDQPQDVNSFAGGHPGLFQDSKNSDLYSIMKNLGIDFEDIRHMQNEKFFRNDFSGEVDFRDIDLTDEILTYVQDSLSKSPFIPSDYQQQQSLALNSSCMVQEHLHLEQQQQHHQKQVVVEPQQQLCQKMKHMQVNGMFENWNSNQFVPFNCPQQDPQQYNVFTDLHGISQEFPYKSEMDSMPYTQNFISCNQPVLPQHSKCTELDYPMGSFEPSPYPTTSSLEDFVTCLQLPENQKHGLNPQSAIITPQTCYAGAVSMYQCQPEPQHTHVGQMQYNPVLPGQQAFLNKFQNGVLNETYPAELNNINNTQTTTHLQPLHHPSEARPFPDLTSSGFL
Sequence of Nuclear receptor subfamily 1 group I member 2 (Rattus norvegicus) (Q9R1A7 whole entry, looked up): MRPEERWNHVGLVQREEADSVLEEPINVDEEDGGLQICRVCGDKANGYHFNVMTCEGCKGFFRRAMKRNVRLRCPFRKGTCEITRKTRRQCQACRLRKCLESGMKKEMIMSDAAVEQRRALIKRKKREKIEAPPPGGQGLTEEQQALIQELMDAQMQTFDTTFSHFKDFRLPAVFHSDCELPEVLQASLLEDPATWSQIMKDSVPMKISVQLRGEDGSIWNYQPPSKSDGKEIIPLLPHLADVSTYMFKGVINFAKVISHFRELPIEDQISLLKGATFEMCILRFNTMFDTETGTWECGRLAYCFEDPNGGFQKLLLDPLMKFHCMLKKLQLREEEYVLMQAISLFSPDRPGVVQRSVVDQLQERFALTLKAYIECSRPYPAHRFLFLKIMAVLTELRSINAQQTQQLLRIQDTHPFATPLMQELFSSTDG

As for `COc1cc2c(cc1OC)[C@@H](c1ccccc1)CN(C)CC2`, the Potency result in experiment [1], in experiment [2], in experiment [3], in experiment [4], in experiment [5] and in experiment [7] was “inactive” in each case. Further, the max activation in experiment [6] is 1.99%.

On to `CNc1cc(OC)c(C(=O)N[C@H]2CCN(Cc3ccccc3)[C@H]2C)cc1Cl`, for which the Potency entry in experiment [1], in experiment [2], in experiment [3], in experiment [4], in experiment [5] and in experiment [7] was “inactive” in each case. Moreover, the max activation in experiment [6] is -1.71%.

For the molecule `CCOc1cc(-c2nccc3cc(OC)c(OC)cc23)cc(OCC)c1OCC`, the values for the Potency in experiment [1], in experiment [2] and in experiment [3] were 29.8 µM (active), 2.11 µM (active) and 21.1 µM (active), respectively. Moreover, the Potency entry in experiment [4], in experiment [5] and in experiment [7] was “inactive” each time. The max activation in experiment [6] is 5.49%.

For `COc1cc2c(cc1OC)CC(=O)N(CCCN(C)C[C@H]1Cc3cc(OC)c(OC)cc31)CC2`, the Potency entry in experiment [1], in experiment [2], in experiment [3], in experiment [4], in experiment [5] and in experiment [7] was “inactive” in each case. Further, the max activation in experiment [6] is -0.416%.

Consider `CO[C@H]1O[C@@H]2O[C@@]3(C)CC[C@H]4[C@H](C)CC[C@@H]([C@H]1C)[C@@]24OO3`, for which the Potency result in experiment [1], in experiment [2], in experiment [3], in experiment [4], in experiment [5] and in experiment [7] was “inactive” throughout. Moreover, the max activation in experiment [6] was -2.27%.

In the case of `CN1c2cc(O)c(N=NC(N)=O)cc2CC1S(=O)(=O)O` (stereo unspecified), the Potency entry in experiment [2], in experiment [4], in experiment [5], in experiment [7] and in experiment [8] was “inactive” each time. Also, the max activation in experiment [6] was 0.153%.

For the molecule `Nc1ncnc2c1ncn2[C@@H]1O[C@H](COP(=O)(O)OP(=O)(O)OP(=O)(O)O)[C@@H](O)[C@H]1O`, the Potency entry in experiment [2], in experiment [3], in experiment [4], in experiment [5], in experiment [7] and in experiment [8] was “inactive” each time. Moreover, the max activation in experiment [6] is 2.22%.

For the molecule `COC(=O)[C@H]1[C@H]2C[C@@H]3c4[nH]c5cc(OC)ccc5c4CCN3C[C@H]2C[C@H](OC)[C@@H]1OC`, the Potency entry in experiment [1], in experiment [3], in experiment [5] and in experiment [7] was “inactive” each time. Also, in experiment [6], the max activation is 6.76%.

For `CCC(=O)O[C@]1(C(=O)CCl)[C@@H](C)C[C@H]2[C@@H]3C[C@H](F)C4=CC(=O)C=C[C@]4(C)[C@@]3(F)[C@@H](O)C[C@@]21C`, the Potency entry in experiment [1], in experiment [3] and in experiment [5] was “inactive” throughout. Also, the Potency in experiment [2] was 3.35 µM (active); in experiment [6], 447 nM (active); in experiment [7] it was 1.58 µM (active).

On to `CN(C)C(=O)CCSC(SCCC(=O)O)c1cccc(/C=C/c2ccc3ccc(Cl)cc3n2)c1` (stereo unspecified), for which the results for the Potency in experiment [2], in experiment [6] and in experiment [8] were 1.88 µM (active), 4470 nM (active) and 8.91 µM (active), respectively. In addition, the Potency result in experiment [5] and in experiment [7] was “inactive” throughout.

As for `CCCCCCCCCCCCCC[n+]1ccc(C)cc1`, the Potency entry in experiment [2], in experiment [5], in experiment [7] and in experiment [8] was “inactive” in each case. The max activation in experiment [6] was -19.6%.

For the molecule `C#C[C@]1(O)CC[C@H]2[C@@H]3CCC4=C/C(=N/O)CC[C@@H]4[C@H]3CC[C@@]21CC`, the Potency entry in experiment [2], in experiment [3], in experiment [5] and in experiment [7] was “inactive” in each case. In addition, the max activation in experiment [6] was 6.76%. Further, the Potency in experiment [8] was 4.47 µM (active).

Regarding `C=C1C(=O)O[C@H]2[C@H]1CC/C(C)=C\CC[C@@]1(C)O[C@@H]21`, the values for the Potency in experiment [1] and in experiment [3] were 18.8 µM (active) and 16.8 µM (active), respectively. Moreover, the Potency result in experiment [2], in experiment [5] and in experiment [7] was “inactive” each time. Also, in experiment [6], the max activation is -19.8%.

`Nc1nc(=O)n([C@@H]2CS[C@H](CO)O2)cc1F`: the Potency result in experiment [3], in experiment [5], in experiment [7] and in experiment [8] was “inactive” throughout. Moreover, in experiment [6], the max activation is 2.33%.

On to `Cn1c(O)c(N=NC(N)=S)c2ccccc21`, for which the Potency in experiment [2] is 1.06 µM (active); in experiment [3], 2.98 µM (active); in experiment [4] it was 21.3 µM (active); in experiment [8], 14.1 µM (active). The Potency entry in experiment [5] and in experiment [7] was “inactive” in each case. The max activation in experiment [6] was 1.06%.

Regarding `CC(=O)Nc1ccc(NC(=S)NC(=O)c2ccc(C(C)(C)C)cc2)cc1`, the Potency result in experiment [1], in experiment [3], in experiment [4], in experiment [5] and in experiment [7] was “inactive” throughout. In addition, in experiment [2], the Potency was 1.5 µM (active). The max activation in experiment [6] was -2.69%.

Consider `CO[C@H]1C[C@@H]2CC[C@@H](C)[C@@](O)(O2)C(=O)C(=O)N2CCCC[C@H]2C(=O)O[C@H]([C@H](C)C[C@@H]2CC[C@@H](OCCO)[C@H](OC)C2)CC(=O)[C@H](C)/C=C(\C)[C@@H](O)[C@@H](OC)C(=O)[C@H](C)C[C@H](C)/C=C/C=C/C=C/1C`, for which the Potency in experiment [1] and in experiment [3] was 11.9 µM (active) throughout. Besides, the Potency result in experiment [2], in experiment [5] and in experiment [7] was “inactive” in each case. For the same molecule, the max activation in experiment [6] was -9.27%.
